# Screening data as filed in PubChem BioAssay.
# HCMV inh = qHTS Assay for inhibitors of the human cytomegalovirus (HCMV) | 410,000 tested, 4.5% active | activity change, negative = inhibition, % at 57.5 µM | AID 1259415, 2018 | HFF cells, HCMV-luciferase reporter, 72 h; stronger effect = lower value; in the data active means activity change below about -60%; inconclusive means no clear call, values can overlap the other calls; inactive means above about -39%
#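 After 16 h attachment at 37C, HFF cells received test compound and HCMV-luciferase (1 PFU/cell); reporter luminescence read 72 h later, data normalized against buffer-only and known inhibitor Salinomycin.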
# HCV inhibitor = qHTS Assay for Inhibitors of Hepatitis C Virus (HCV); Huh7.5.1 HCVcc-Cre infection, luciferase reporter, 44 h; Potency, µM (highest dose often 41.8 µM), for the others: at the top dose activity change, negative = inhibition, hits mostly inhibitors; 340,000 tested, 3.4% active; AID 651820, 2012; active means well fitted inhibition curve with a large enough effect; inconclusive means small, poorly fitted or top-dose-only effect, or another doubt; inactive means no such curve, though single readings can be large or run the other way; further: potency means the concentration at half of the fitted maximal effect
#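 Infectious HCV cell culture screen: compound-treated cells (1,000/well, pre-plated 4 h) are infected with HCVcc-Cre at roughly 0.5 moi and grown 44 h. Infection is quantified by luciferase signal after 15 min substrate incubation at room temperature.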
# VACV mCherry inh = qHTS for Stage-Specific Inhibitors of Vaccinia Orthopoxvirus: mCherry Reporter Primary qHTS; Vaccinia virus mCherry reporter infection, fluorescence; Potency, µM (top dose mostly 36.5 µM), without a hit: at the top dose activity change, negative = inhibition, usual class: inhibitors; 310,000 tested, 0.63% active; calls by dose curve; tested in A549 cells; further: potency means the concentration at half of the fitted maximal effect; nearly all actives have a fitted effect of over 35% in size
# Lassa entry inh = qHTS for Inhibitors of binding or entry into cells for Lassa Virus; Lassa virus pseudotype entry inhibition, cell reporter; Potency, µM (doses to about 37.9 µM), for inactives: at the top dose activity change, negative = inhibition, actives largely listed as inhibitors; 300,000 tested, 1.2% active; AID 540256, 2011; calls by dose curve; tested in HEK293 cells; further: potency means the concentration at half of the fitted maximal effect; nearly all actives have a fitted effect of over 50% in size
# Vaccinia Venus = qHTS for Stage-Specific Inhibitors of Vaccinia Orthopoxvirus: Venus Reporter Primary qHTS | Vaccinia virus Venus reporter expression, fluorescence | Potency, µM (top dose mostly 36.5 µM), for the others: top-dose activity change, negative = inhibition, actives largely listed as inhibitors | 330,000 tested, 0.46% active; calls by dose curve; tested in A549 cells; further: potency means the concentration at half of the fitted maximal effect; nearly all actives have a fitted effect of over 30% in size
# Marburg entry inh = qHTS for inhibitors of binding or entry into cells for Marburg Virus; Marburg virus pseudotyped entry inhibition, cell reporter; Potency, µM (series often up to 37.8 µM), without a hit: at the top dose activity change, negative = inhibition, actives largely listed as inhibitors; 300,000 tested, 1.8% active; AID 540276, 2011; calls by dose curve; tested in HEK293 cells; further: potency means the concentration at half of the fitted maximal effect
# An asterisk follows results filed as active; i = inactive; ? = inconclusive; nt = no result shown; [ ] = dose if it differs, or a comment. Shown are actives, neighbours in structure and some others; about 7.8% of the full set was active somewhere. On the % scale 0 is the no-effect control and ±100 the full control effect.
SMILES,HCMV inh,HCV inhibitor,VACV mCherry inh,Lassa entry inh,Vaccinia Venus,Marburg entry inh
COc1cc(SC)ccc1C(=O)N1CCCCCC1,5,-22%,nt,7%,nt,9%
COc1ccccc1C(=O)N(Cc1nc(-c2ccc(Cl)cc2)no1)C(C)C,-18,11µM*,-12%,nt,2%,nt
Cc1cccc(OCCNc2cc(N3CCN(C)CC3)ccc2[N+](=O)[O-])c1,2,?,i,?,-1%,?
c1ccc2nccnc2c1,nt,nt,11µM*,nt,3.5µM*,nt
N#CC1=C(SCC(=O)NC23CC4CC(CC(C4)C2)C3)NC(=O)C(C#N)C12CCCCC2 (stereo not given),-66*,?,10µM*,-27%,13µM*,?
Cc1ccnc(NC(=O)c2ccc(OCC3CCCO3)cc2)c1 (stereo not given),4,-1%,-12%,6.3µM*,-10%,3.5µM*
COc1ccc(/C=N/Nc2snc(SC)c2C#N)cc1OC,82,?,nt,6.3µM*,-29%,?
CCOC(=O)c1cc(-c2ccccc2)n(CCC(=O)NCCc2ccc(C)cc2)c1C,11,nt,-15%,-25%[46.1 µM],-16%,nt
CCC(CC)C(=O)Nc1ccc(S(=O)(=O)N2CCC(c3nc4ccccc4s3)CC2)cc1,7,nt,-17%,7%[46.1 µM],-14%,20%[46.1 µM]
CCc1ccccc1NC(=O)CN1C(=O)CCc2cc(S(=O)(=O)N3CCCCC3)ccc21,4,nt,-4%,4%[46.1 µM],-5%,nt
CCCc1ccc(C(=O)O/N=C(\N)c2ccccn2)cc1,-70*,1%,-10%,1.4µM*,-6%,11µM*
C=CCn1c(SCC(=O)N2CCCC2)nc2c([nH]c3ccccc32)c1=O,43,0%,nt,nt,nt,nt
O=c1c(-c2cc(-c3ccc(F)cc3)nc3c2COc2ccc(Cl)cc2-3)coc2ccc(F)cc12,-21,nt,-14%[7.34 µM],-10%[46.1 µM],-3%[7.34 µM],-6%[46.1 µM]
O=C(Nc1ccc(N2CCCC2)c(Cl)c1)c1ccc2c(c1)OCCO2,-4,?,-19%,?,-8%,?
O=C(CN1CCN(c2ccccc2F)CC1)c1c[nH]c2ccc(F)cc12,-24,?,nt,?,nt,12µM*
CCN(CC)S(=O)(=O)c1cccc(C(=O)N[C@H](C(=O)NCc2ccccc2F)C(C)C)c1,6,-24%,nt,-28%,nt,-29%
O=C(c1cc(-c2ccc(Cl)cc2Cl)on1)N1CCCCCC1,60,6%,-18%,?,-19%,?
C=Cc1ccc(C(=O)N2CCc3c(cnc(C)c3CNC(=O)c3ccc4c(c3)OCO4)C2)cc1,nt,nt,-9%,nt,-6%,nt
CCOC1=C(NC(=O)C(C)(C)C)CC(OCC)=C(N2CCOCC2)C1,nt,nt,nt,nt,nt,7%[46.1 µM]
COc1ccc(Cn2nnnc2C(c2ccccc2Cl)N2CCC(C(N)=O)CC2)cc1 (stereo not given),25,6%,nt,?,nt,-3%
COc1ccc2c(c1)c(C(=O)CN(C)C)c(C)n2C,nt,nt,1%,nt,-9%,nt
COc1cc(/C=C/C(=O)O)cc(OC)c1,nt,16%,-11%,nt,-6%,nt
CC(=O)N1CCc2c(sc(NC(=O)c3ccc([N+](=O)[O-])o3)c2C#N)C1,-98*,-8%,nt,nt,nt,nt
CCOC(=S)SCc1cn2ccccc2n1,-29,-2%,i,14%,-7%,-16%[46.1 µM]
O=C(NCCc1ccccn1)C1CC12CCN(C(=O)c1c(F)cccc1Cl)CC2 (stereo not given),nt,nt,1%,nt,-4%,nt
SMILES,HCMV inh,HCV inhibitor,VACV mCherry inh,Lassa entry inh,Vaccinia Venus,Marburg entry inh
COC(=O)c1ccc(-n2c(C)cc(C(=O)CSc3cccc[n+]3[O-])c2C)cc1,?,-13%,nt,nt,nt,nt
O=S(=O)(c1cc(Br)c(Br)s1)N1CCN(c2ccccc2)CC1,15,nt,-8%,10%[46.1 µM],-7%,nt
Cn1c(=O)c2c(nc(Cl)n2Cc2ccc(Cl)c(Cl)c2)n(C)c1=O,27,?,i,-6%,0%,1%
CCCn1c(SCCN2CCOCC2)nc2c1c(=O)n(C)c(=O)n2C,-38,16%,nt,nt,nt,nt
Cc1c(OCC(=O)NCCCN2CCOCC2)ccc2c1oc(=O)c1ccccc12,-10,5%,nt,nt,nt,nt
Cc1ccc(CN(C(=O)COc2cccc(Cl)c2)c2ccccn2)o1,-1,nt,-9%,-21%[46.1 µM],-6%,?
c1ccc2c(c1)C(=NCC1CCCO1)NC2=NCC1CCCO1 (stereo not given),-6,3%,-18%,-10%,-17%,-1%
CC1(C)NC(=O)N(CCCCOc2ccc(Cl)cc2C=O)C1=O,-60*,-15%,-5%,nt,-22%,nt
CN(C)C(=O)Oc1ccc(OCc2nc3ccccc3[nH]2)cc1,32,-30%,-20%,9.2µM*,-11%,?
COc1ccc(Nc2nc(-c3c(C)nc4ncccn34)cs2)cc1,-98*,11µM*,?,nt,?,nt
CCN1C(N(C)CCOC)=NC(c2cccc(F)c2)C(C(=O)OC)=C1C (stereo not given),nt,nt,nt,?,nt,-24%[14.2 µM]
Cc1ccnc(NC(=O)c2ccc([N+](=O)[O-])s2)c1,28,3.5µM*,nt,nt,nt,nt
COc1ccc(N(CC(=O)Nc2cc(C)on2)S(=O)(=O)c2cc(C)ccc2C)cc1,-91*,-16%,nt,-26%,nt,?
O=C(Nc1cccc(NC(=O)c2ccc(-c3cccc(Br)c3)o2)c1)c1ccco1,-14,3.5µM*,-3%,-27%,-15%,?
COc1ccc(NS(=O)(=O)c2ccc3oc(SCc4ccc(F)cc4)nc3c2)cc1,-61*,11µM*,?,?,?,?
Cc1noc(C)c1S(=O)(=O)N(CC(=O)Nc1ccc(F)cc1F)c1ccc(C(C)C)cc1,17,nt,-19%,14%[46.1 µM],-14%,?
Cc1cc(C)n2nc(SCC(=O)c3ccccc3)nc2n1,92,?,-22%,2%,-9%,?
